Experimental findings from PubChem BioAssay are described below.

One assay addresses Albumin (Bos taurus) (UniProt P02769). The assay can be described thus: compounds binding labelled BSA control protein – biochemical, small-molecule microarray, Alexa647 label, 635/667 nm fluorescence, artefact control for SMM control protein annotation, profiling panel (AID 1118).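 Note: score merges 667 nm emission intensity and signal-to-noise per printed compound spot.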 Particulars: BSA-A647 binding, fluorescence 635 nm, higher = more signal.
A short description of assay [1]: probe aXIP binding to arrayed compounds – biochemical, NeuroSMM set, 635/667 nm fluorescence, primary screen (AID 1119).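 Note: probe is the protein aXip251-270 applied at 1 µg/mL to compound-printed slides; binding of probe to printed compounds measured as 667 nm fluorescence plus signal to noise.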 The conditions noted are these: small-molecule microarray, higher = more signal, called active from +8 up or from −8 down.
Assay [2] can be described thus: probe aNOTCH3 binding on compound microarray – biochemical, small-molecule microarray, 635/667 nm fluorescence, primary screen (AID 1120).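 Note: probe is a biotin-tagged antibody raised against NOTCH3 rather than NOTCH3 protein; score merges spot fluorescence near 667 nm with spot signal to noise.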 Particulars: higher = more signal.
The nature of assay [3]: probe aNOTCH2 binding on compound microarray – biochemical, small-molecule microarray, 635/667 nm fluorescence, primary screen (AID 1121).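 Note: score merges feature fluorescence read at 667 nm with its signal to noise.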 The conditions noted are these: higher = more signal.
For assay [4], the target named is Carbonic anhydrase 2 (Homo sapiens) (UniProt P00918). The assay can be described thus: compounds binding carbonic anhydrase 2 – biochemical, small-molecule microarray, Alexa647-labelled CAII, profiling panel (AID 1122). Particulars: CAII-A647 binding fluorescence, higher = more signal.
The nature of assay [5]: COS7 lysate on small-molecule microarray, probe aHis, 635 nm (AID 1123).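 Note: z-score combines 667nm fluorescence intensity with signal-to-noise per printed compound spot.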 The conditions noted are these: COS7 cell lysate, fluorescence, higher = more signal.
Assay [6] can be described thus: probe aLAP1 signal on lysate-treated microarray – cell lysate, small-molecule microarray, COS7 lysate, primary screen (AID 1124).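 Note: lysate comes from COS7 cells expressing LAP1 and is applied at 0.3 µg/mL; score merges spot fluorescence near 667 nm with signal-to-noise over triplicate slides.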 Particulars: probe aLAP1, fluorescence, higher = more signal.
The next assay concerns Sam68 (KHDRBS1). The assay can be described thus: compounds binding KHDRBS1 protein – biochemical, small-molecule microarray, 635 nm fluorescence, primary screen (AID 1125).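 Note: score merges 667 nm channel intensity with signal to noise over triplicate slides.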 Particulars: higher = more signal.
Assay [7] relates to Chordin-like protein 2 (CHRDL2). Nature of the assay: compounds binding chordin-like 2 – biochemical, small-molecule microarray, 635 nm fluorescence, primary screen (AID 1126).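 Note: printed compound slides probed with Chrdl2 protein at 4 µg/mL for 1 h at 4 C; score merges 667 nm emission intensity with signal to noise over three replicate slides.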 The conditions noted are these: fluorescence 635 nm, higher = more signal.
Assay [8] has as its target Concanavalin-A (Canavalia ensiformis) (UniProt P02866). Nature of the assay: compounds binding concanavalin A lectin – biochemical, small-molecule microarray, Alexa647 label, 635 nm, artefact control for SMM control protein annotation, primary screen (AID 1127).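 Note: z combines 667 nm emission intensity with signal-to-noise across three replicate slides.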 The conditions noted are these: ConA-A647 binding fluorescence, higher = more signal.
Assay [9] is described as follows: compounds binding Alexa647 anti-His antibody – biochemical, small-molecule microarray, 635 nm fluorescence, artefact control for SMM control protein annotation, primary screen (AID 1128).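 Note: score merges feature fluorescence with signal-to-noise for each printed compound spot.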 Particulars: higher = more signal.
The test system of assay [10] is Human papillomavirus type 1a E7 protein (residues 1-88). The assay can be described thus: HPV1a E7 small-molecule binders, primary screen, biochemical, small-molecule microarray, residues 1-88, 635 nm (AID 1129). Particulars: small-molecule microarray binding, fluorescence 635 nm; higher = more signal.
In assay [11] the target is Focal adhesion kinase 1 (Homo sapiens) (UniProt Q05397). The assay can be described thus: PTK2 protein binding on printed compound slides – biochemical, small-molecule microarray, 635/667 nm fluorescence, BSA, DTT, primary screen (AID 1130).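 Note: composite of spot emission at 667 nm and signal to noise over triplicate slides.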 The conditions noted are these: 635 nm fluorescence, higher = more signal.
The test system of assay [12] is Fibrinogen (Alexa647-labelled). The assay can be described thus: Alexa647-fibrinogen binding to printed small molecules – biochemical, small-molecule microarray, 635/667 nm fluorescence, artefact control for SMM control-protein annotation, profiling panel (AID 1131).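 Note: z-score merges 667 nm fluorescence with per-spot signal-to-noise over triplicate slides.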 The conditions noted are these: fibrinogen-A647 binding fluorescence, higher = more signal.
Assay [13] has as its target Follistatin (Homo sapiens) (UniProt P19883). The assay can be described thus: FST protein binding to printed compounds – biochemical, small-molecule microarray, 635/667 nm fluorescence, primary screen (AID 1132). The conditions noted are these: 635 nm fluorescence, higher = more signal.
The target of assay [14] is Fibroblast growth factor 2 (Homo sapiens) (UniProt P09038). The assay can be described thus: basic fibroblast growth factor binding to printed compounds – biochemical, small-molecule microarray, 635/667 nm fluorescence, primary screen (AID 1133). The conditions noted are these: FGF2, fluorescence 635/667, higher = more signal.
The nature of assay [15]: JC-1 mitochondrial potential readout, lung cancer cells – cell-based, A549, JC-1 fluorescence, basal, 24 h, 100 nL, profiling panel (AID 1138).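 Note: A549 lung adenocarcinoma cells under basal conditions with no added stimulus; test concentration not given here.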 Particulars: higher = more signal.
The subject of a further assay is Lefty1. Nature of the assay: Lefty1 protein binding to printed compounds – biochemical, small-molecule microarray, 635/667 nm fluorescence, primary screen (AID 1139). The conditions noted are these: fluorescence 635/667, higher = more signal.
Assay [16] has as its system wheat germ agglutinin (Triticum aestivum), Alexa647-labelled. Nature of the assay: Alexa647-WGA lectin binding to printed small molecules – biochemical, small-molecule microarray, 635/667 nm fluorescence, artefact control for SMM control-protein annotation, profiling panel (AID 1140).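 Note: score merges 667 nm feature emission with signal to noise over triplicate slides.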 The conditions noted are these: WGA-A647 binding, 635 nm fluorescence, higher = more signal.

Assay [17] has as its target Luciferin 4-monooxygenase (Photinus pyralis) (UniProt P08659). Nature of the assay: inhibition of purified Photinus pyralis luciferase – biochemical, luminescence, purified enzyme, 2006 set, primary screen (AID 1141).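 Note: cell-free assay with purified firefly luciferase at 100 ng per well in PBS; test concentration not given here.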 The conditions noted are these: purified firefly luciferase, SteadyGlo luminescence, 30 min; higher = more signal, called active from +8 up or from −8 down.

Each structure is given as a SMILES string. Active and inactive are the calls of the source.

Concanavalin-A (Canavalia ensiformis), sequence (P02866 whole entry, looked up): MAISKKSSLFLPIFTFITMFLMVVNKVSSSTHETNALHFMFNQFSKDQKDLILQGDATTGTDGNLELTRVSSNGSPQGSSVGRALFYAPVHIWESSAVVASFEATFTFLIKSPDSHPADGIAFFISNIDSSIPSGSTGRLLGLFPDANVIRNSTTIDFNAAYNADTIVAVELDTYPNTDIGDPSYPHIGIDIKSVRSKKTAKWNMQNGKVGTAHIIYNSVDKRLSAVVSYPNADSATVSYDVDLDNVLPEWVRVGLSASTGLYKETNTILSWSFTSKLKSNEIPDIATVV
Focal adhesion kinase 1 (Homo sapiens), sequence (Q05397 whole entry, looked up): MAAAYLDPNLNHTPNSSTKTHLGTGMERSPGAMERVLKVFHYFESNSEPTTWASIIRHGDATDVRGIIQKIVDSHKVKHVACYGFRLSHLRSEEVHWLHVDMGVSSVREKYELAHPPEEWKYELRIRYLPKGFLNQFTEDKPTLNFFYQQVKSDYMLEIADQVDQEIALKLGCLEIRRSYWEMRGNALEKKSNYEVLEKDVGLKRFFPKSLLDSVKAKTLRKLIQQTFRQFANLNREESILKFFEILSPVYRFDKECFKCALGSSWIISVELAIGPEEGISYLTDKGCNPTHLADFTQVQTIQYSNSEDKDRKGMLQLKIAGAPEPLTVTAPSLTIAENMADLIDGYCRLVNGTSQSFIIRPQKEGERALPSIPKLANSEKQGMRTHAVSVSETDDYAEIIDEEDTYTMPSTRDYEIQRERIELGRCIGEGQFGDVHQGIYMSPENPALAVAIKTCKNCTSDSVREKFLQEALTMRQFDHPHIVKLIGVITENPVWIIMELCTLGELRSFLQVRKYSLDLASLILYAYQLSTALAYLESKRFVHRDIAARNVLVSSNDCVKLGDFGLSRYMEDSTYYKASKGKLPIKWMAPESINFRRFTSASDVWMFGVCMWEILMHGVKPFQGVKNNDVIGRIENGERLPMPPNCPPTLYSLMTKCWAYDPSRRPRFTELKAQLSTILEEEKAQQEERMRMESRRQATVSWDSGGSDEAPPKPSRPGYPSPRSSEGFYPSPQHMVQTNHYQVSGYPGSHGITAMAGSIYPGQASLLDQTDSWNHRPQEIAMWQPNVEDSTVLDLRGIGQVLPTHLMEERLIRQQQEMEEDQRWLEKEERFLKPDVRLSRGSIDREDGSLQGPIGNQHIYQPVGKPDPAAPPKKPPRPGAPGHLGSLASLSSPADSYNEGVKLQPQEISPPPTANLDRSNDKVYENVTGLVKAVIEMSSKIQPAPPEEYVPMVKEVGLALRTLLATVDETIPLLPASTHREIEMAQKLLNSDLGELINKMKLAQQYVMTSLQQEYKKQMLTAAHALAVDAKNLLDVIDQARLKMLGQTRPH
Follistatin (Homo sapiens), sequence (P19883 whole entry, looked up): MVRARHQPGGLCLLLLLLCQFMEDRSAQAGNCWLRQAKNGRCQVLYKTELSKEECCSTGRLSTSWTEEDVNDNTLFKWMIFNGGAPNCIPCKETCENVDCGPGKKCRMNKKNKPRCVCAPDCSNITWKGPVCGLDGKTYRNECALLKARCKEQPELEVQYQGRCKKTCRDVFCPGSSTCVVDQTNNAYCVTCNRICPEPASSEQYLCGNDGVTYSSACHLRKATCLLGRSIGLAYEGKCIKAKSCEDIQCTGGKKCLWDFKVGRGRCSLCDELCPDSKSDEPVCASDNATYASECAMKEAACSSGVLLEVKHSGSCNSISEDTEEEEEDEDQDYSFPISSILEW
Albumin (Bos taurus), sequence (P02769 whole entry, looked up): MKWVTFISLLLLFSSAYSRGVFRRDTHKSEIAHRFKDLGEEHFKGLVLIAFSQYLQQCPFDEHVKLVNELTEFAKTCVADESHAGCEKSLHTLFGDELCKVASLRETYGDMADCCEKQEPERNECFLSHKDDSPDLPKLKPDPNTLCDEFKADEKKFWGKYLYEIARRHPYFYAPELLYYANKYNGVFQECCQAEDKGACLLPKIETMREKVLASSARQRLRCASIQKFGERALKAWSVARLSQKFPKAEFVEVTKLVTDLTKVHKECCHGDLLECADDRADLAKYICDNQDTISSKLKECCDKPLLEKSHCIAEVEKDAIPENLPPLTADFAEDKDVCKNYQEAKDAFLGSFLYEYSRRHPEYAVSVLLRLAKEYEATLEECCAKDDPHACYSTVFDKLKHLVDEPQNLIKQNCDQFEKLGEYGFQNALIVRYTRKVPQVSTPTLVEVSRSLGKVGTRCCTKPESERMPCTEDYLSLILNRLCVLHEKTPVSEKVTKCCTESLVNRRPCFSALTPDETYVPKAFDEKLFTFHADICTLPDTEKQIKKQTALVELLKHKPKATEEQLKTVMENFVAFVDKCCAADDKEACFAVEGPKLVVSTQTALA
Luciferin 4-monooxygenase (Photinus pyralis), sequence (P08659 whole entry, looked up): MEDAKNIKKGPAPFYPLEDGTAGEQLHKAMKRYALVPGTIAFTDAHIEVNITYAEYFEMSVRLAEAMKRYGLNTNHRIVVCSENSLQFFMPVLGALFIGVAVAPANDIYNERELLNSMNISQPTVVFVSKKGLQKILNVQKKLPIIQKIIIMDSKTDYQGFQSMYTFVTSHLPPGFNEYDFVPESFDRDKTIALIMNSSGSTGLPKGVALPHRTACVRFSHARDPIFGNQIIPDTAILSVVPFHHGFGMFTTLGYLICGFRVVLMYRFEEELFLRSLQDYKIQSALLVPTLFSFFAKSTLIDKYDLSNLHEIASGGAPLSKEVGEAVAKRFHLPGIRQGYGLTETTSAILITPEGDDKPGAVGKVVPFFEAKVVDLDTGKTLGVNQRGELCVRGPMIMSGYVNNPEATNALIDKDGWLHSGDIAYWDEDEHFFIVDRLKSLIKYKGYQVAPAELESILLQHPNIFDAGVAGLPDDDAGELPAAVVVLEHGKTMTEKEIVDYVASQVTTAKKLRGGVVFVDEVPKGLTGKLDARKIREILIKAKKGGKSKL
Fibroblast growth factor 2 (Homo sapiens), sequence (P09038 whole entry, looked up): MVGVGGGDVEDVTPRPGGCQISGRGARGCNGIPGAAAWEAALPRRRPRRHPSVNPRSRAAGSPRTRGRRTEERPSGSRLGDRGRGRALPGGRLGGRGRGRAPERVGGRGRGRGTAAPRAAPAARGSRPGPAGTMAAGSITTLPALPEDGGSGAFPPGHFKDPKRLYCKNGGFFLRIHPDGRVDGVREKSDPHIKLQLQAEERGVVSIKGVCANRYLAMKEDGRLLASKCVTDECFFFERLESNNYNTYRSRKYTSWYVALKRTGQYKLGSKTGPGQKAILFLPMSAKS

On to `Cc1ccc(S[C@]2(C(=O)NCCN3CCOCC3)CC(=O)N(C(C)C)[C@@H]2c2ccc(CO)cc2I)cc1`, for which the composite z-score in the assay with Albumin (Bos taurus) was -0.233; in assay [2], -0.0111; in assay [3], -0.0391; in assay [4], 0.288; in assay [5], 1.19; in assay [6], 0.933. Moreover, the composite z-score was 0.949 in the assay with Sam68 (KHDRBS1); -0.975 in assay [7]; -0.452 in assay [8]; -1.03 in assay [9]; -0.636 in [10]; 0.218 in assay [11]. Also, the composite z-score in assay [12] was -1.09; in [13] it was -0.453; in assay [14] it was -0.706; with Lefty1, -0.816; in [16], -0.581. Moreover, the composite Z-score in assay [1] was 0.289 (inactive). Also, the figures for the z-score in assay [15] and in assay [17] were 1.94 and -1.3 (inactive), respectively.
Take `C=C(COC)C(=O)CC[C@@H](OC(=O)c1ccccc1-c1ccccc1C(=O)O)c1ccccc1OCCO`: the composite z-score with Albumin (Bos taurus) was -0.597; in [2], -0.122; in [3], -0.0174; in assay [4], 0.531; in assay [5], -0.381; in assay [6], 1.67. Also, the composite z-score with Sam68 (KHDRBS1) was 0.448; in assay [7], 0.538; in [8] it was 0.0185; in assay [9], 0.116; in [10], 1.15; in assay [11] it was -0.267. For the same compound, the composite z-score was 0.599 in assay [12]; 1.29 in [13]; 1.64 in assay [14]; 0.922 with Lefty1; -0.272 in assay [16]. In [1], the composite Z-score was 0.49 (inactive). Moreover, the results for the z-score in [15] and in assay [17] were -0.0562 and -6.94 (inactive), respectively.
For `COCCCNC(=O)[C@@]1(Cc2ccccc2I)c2ccccc2C(=O)N(C2CCCCC2)[C@H]1c1ccc(CO)cc1`, the composite z-score in the assay with Albumin (Bos taurus) is 0.653; in assay [2], -0.0377; in assay [3], -0.112; in assay [4], 0.544; in assay [5], 2.36; in assay [6] it was 0.386. The composite z-score is 1.03 in the assay on Sam68 (KHDRBS1); -0.415 in assay [7]; 0.75 in assay [8]; 0.912 in assay [9]; 1.02 in assay [10]; 0.312 in assay [11]. The composite z-score in [12] is 0.544; in [13], 0.926; in assay [14], 1.29; in the assay on Lefty1, 0.812; in assay [16], 0.772. Besides, the composite Z-score in assay [1] was 0.732 (inactive). Moreover, the z-score is 0.438 in assay [15] and 0.948 (inactive) in assay [17].
`COC(=O)C1=CC(CCCO)=CC(c2ccc(CN3CCCC3)cc2)N(C)C=C1C(=O)OC` (stereo not given): the composite z-score in the assay with Albumin (Bos taurus) is 0.935; in assay [2], -0.105; in assay [3], 0.0334; in [4] it was 0.866; in [5] it was 1.72; in assay [6], 0.181. The composite z-score in the assay on Sam68 (KHDRBS1) was 1; in assay [7], 0.164; in [8], 0.361; in assay [9], 1.73; in [10] it was 0.821; in assay [11], 0.111. Also, the composite z-score was 1.01 in assay [12]; 0.468 in [13]; -0.232 in assay [14]; -0.079 in the assay with Lefty1; 1.01 in assay [16]. Moreover, the composite Z-score in assay [1] is 1.22 (inactive). The z-score was 0.915 in assay [15] and -0.208 (inactive) in [17].
For `COC(=O)Cn1c(C(=O)N(C)C)cc2c1C[C@H]1CN(C(=O)c3ccccc3)[C@@](Cc3ccccc3)(C(=O)OC)[C@@H]21`, the composite z-score was found to be 0.759 in the assay with Albumin (Bos taurus); 0.194 in [2]; 0.417 in [3]; 0.792 in assay [4]; 1.55 in assay [5]; 0.817 in assay [6]. For the same compound, the composite z-score in the assay on Sam68 (KHDRBS1) is -0.627; in assay [7], -0.537; in [8], 0.169; in assay [9] it was 0.733; in [10], 0.278; in assay [11], 0.499. Besides, the composite z-score in assay [12] is -0.254; in assay [13], -0.253; in [14], 0.179; with Lefty1 it was -0.0528; in assay [16], 0.533. For the same compound, the composite Z-score in assay [1] was -0.265 (inactive). Moreover, the z-score in assay [15] was 0.553; in assay [17] it was 3.15 (inactive).
